Screens deposited in PubChem by National Center for Advancing Translational Sciences (NCATS).
In the library only some 9.3% were active in any assay of this set; here they are far more common.
FLuc modulator = counter-screen for miR-21 project: firefly luciferase inhibitors or activators | P08659 | purified FLuc, Km substrates, luminescence inhibition | Potency, µM (doses to about 57.5 µM), most hits filed as inhibitors | actives 6.9% (n = 360,000); note: nearly all actives have a fitted effect of over 55% in size
Target sequence (P08659 whole entry, looked up): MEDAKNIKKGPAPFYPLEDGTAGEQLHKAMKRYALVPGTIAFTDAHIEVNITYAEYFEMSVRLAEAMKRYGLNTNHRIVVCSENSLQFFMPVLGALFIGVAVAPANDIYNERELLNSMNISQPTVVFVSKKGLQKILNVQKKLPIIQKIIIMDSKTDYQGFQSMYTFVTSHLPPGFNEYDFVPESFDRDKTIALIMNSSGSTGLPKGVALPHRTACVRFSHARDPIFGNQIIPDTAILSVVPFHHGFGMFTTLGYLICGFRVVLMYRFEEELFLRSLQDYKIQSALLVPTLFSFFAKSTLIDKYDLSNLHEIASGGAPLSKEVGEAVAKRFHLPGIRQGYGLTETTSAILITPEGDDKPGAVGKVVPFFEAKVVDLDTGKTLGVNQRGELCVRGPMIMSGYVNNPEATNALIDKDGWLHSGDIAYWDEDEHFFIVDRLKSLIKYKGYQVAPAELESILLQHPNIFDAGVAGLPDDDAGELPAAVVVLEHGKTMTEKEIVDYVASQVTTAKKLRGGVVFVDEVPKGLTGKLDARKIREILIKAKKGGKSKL
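Purified P. pyralis luciferase (10nM final) with 10uM D-luciferin and 10uM ATP (Km levels) in 50mM Tris acetate pH 7.5, 10mM Mg acetate, 0.01% Tween-20, 0.05% BSA; qHTS 6-point titration, ~60 µM downward; luminescence read.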
NPC1 promoter act = NPC1 promoter activation; AID 485313; Potency, µM (highest dose often 9.22 µM), usual class: activators; Huh7 NPC1 promoter luciferase reporter, 24 h; actives 2.4% (n = 320,000); note: nearly all actives have a fitted effect of over 60% in size
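Luminescence from an NPC1 promoter-driven luciferase reporter in stably transfected Huh7 cells was measured after 24 h compound treatment at 37 °C, followed by 10 min ambient incubation with luciferase detection reagent.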
ELG1 DNA repair = inhibitors of ELG1-dependent DNA repair in HEK293T cells; actives 2.3% (n = 330,000); AID 504467; Potency, µM (doses to about 46.1 µM), most hits filed as inhibitors; HEK293T ELG1-luciferase reporter, luminescence, 16 h; DNA damage induced by 5-fluorouridine; note: nearly all actives have a fitted effect of over 55% in size
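DMSO vehicle served as the neutral condition. Each well held 2,000 cells given 5-fluorouridine plus compound; after 16 hr at 37 °C/5% CO2, ONE-Glo was added and luciferase measured 30 min later.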
Rab9 prom act = activates the Rab9 promoter. AID 485297. Huh7 Rab9 promoter-luciferase reporter, luminescence, 24 h. actives 2.8% (n = 320,000). Potency, µM (series often up to 9.22 µM), hits mostly activators; note: nearly all actives have a fitted effect of over 60% in size
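Huh7 cells stably carrying Rab9 promoter–luciferase reporter, plated 1500 cells/well, compound added after 2 h and incubated 24 h at 37 °C; luciferase luminescence then read after 10 min with detection reagent.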
SMN2 splice up = enhancers of SMN2 splice variant expression. HEK293 SMN2-luciferase splicing reporter, luminescence, 30-36 h. Potency, µM (series often up to 46.1 µM), actives largely listed as activators. actives 2.8% (n = 210,000). AID 1458; note: nearly all actives have a fitted effect of over 55% in size
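HEK293 cells carry an SMN2 […]–luciferase reporter in which exon 7 inclusion puts luciferase in frame. Cells were plated 10-12 h before compound addition, then incubated 30-36 h at 37C. ONE-Glo luminescence was read; sodium butyrate at 4.5 mM final served as control.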
ELG1 genotox = inducers of genotoxicity in HEK293T ELG1-luciferase cells; HEK293T ELG1-luciferase reporter, luminescence, 16 h; Potency, µM (titrated, usually from 46 µM), actives largely listed as activators; actives 1.3% (n = 330,000); AID 504466; note: nearly all actives have a fitted effect of over 60% in size
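Genotoxicity was scored as increased ELG1-luciferase reporter signal, measured by ONE-Glo luminescence (30 min, room temperature). Compound or vehicle exposure of the HEK293T reporter cells lasted 16 hr at 37°C.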
Hits are given with their value; . = inactive; ? = inconclusive; / = not tested or not shown; [ ] = remark or other dose. Calls come from the whole dose curve; as a rule, active = well fitted curve in the direction sought with a large enough effect; inconclusive = small, poorly fitted or top-dose-only effect, or another doubt; inactive = no such curve, though single readings can be large; an effect the other way counts as inactive or inconclusive.

SMILES | FLuc modulator | NPC1 promoter act | ELG1 DNA repair | Rab9 prom act | SMN2 splice up | ELG1 genotox
COc1ccc(OC)c(-c2nc3c(C)n[nH]c(=O)c3[nH]2)c1 | . | . | 6.5µM | . | . | .
Cc1[nH]c2ccc(C(=O)Nc3ccc(F)cc3)cc2c1C | 24µM | / | / | / | / | /
CCN1CCN(c2ncnc3c2cnn3-c2ccccc2)CC1 | 23.9µM | ? | ? | . | . | ?
CC(=O)c1cccc(NC(=O)c2cc(-c3ccco3)nc3ccccc23)c1 | . | . | ? | . | / | .
O=C(Nc1ccc(NC(=O)c2cc3ccccc3o2)cc1)c1ccco1 | . | . | . | . | / | .
COc1ccccc1Nc1nc(N)nc(CN2CCN(c3ccccc3F)CC2)n1 | . | . | . | . | . | .
CCOC(=O)c1cc2cc(OC)ccc2[nH]1 | 12µM | 3.5µM | ? | 4µM | . | ?
C/C(=N\NC(=O)c1ccc(Cl)cc1)c1cccs1 | 2.7µM | 0.56µM | ? | 0.32µM | 3.5µM | 2.3µM
CC(C)(C)c1ccc(-c2noc(C(=O)NN)n2)cc1 | ? | . | ? | . | / | .
Cc1ccc2nc(N/C(=N/S(=O)(=O)c3ccc(F)cc3)c3ccccc3)sc2c1 | 8.5µM | . | ? | ? | ? | .
Cc1ccccc1Nc1nnc(SCC(=O)N(C)C2CCS(=O)(=O)C2)s1 (stereo not given) | . | . | . | . | . | .
O=C(Nc1cccnc1Cl)c1ccc2c(Cl)c3c(nc2c1)CCC3 | 0.85µM | 1µM | ? | 0.71µM | ? | 2.3µM
Cc1cccc(NC(=O)Nc2cccc(C)n2)n1 | 17µM | . | ? | ? | . | .
N=c1c(C(=O)NCCN2CCOCC2)cc2c(=O)n3ccccc3nc2n1CCc1ccccc1 | . | . | . | . | / | .
NC(=O)C1CCN(c2nc(-c3ccc([N+](=O)[O-])cc3)cs2)CC1 | . | / | / | / | / | /
CC(C)c1nc(SCC(=O)Nc2ccc(C(=O)O)cc2)c2c3c(sc2n1)CCCC3 | 27µM | . | . | . | / | .
COc1ccc(C(=O)N(C)Cc2ccccc2F)cc1S(=O)(=O)N1CCCC1 | . | . | . | . | / | .
CCN1C(=O)c2ccccc2S(=O)(=O)c2ccc(C(=O)NCc3cccnc3)cc21 | . | . | . | . | . | .
Cc1ccc(-c2nnc(CCC(=O)N(C)Cc3nccs3)o2)s1 | . | . | . | . | / | .
C=Cc1ccccn1 | / | / | / | / | . | /
CCN(CC(=O)NCc1ccc(F)cc1)C(=O)c1ccc(COc2ccccc2)cc1 | 17µM | ? | ? | ? | / | .
CCc1cccc(NC(=O)Cn2cccc2)c1 | . | . | . | . | . | .
c1ccc(SCc2nc(-c3ccccn3)no2)cc1 | 17µM | 3.5µM | ? | ? | 11µM | 18µM
Cc1cnc(NC(=O)CCCc2nc3ccccc3s2)s1 | ? | . | ? | . | ? | .
CC(Sc1ncnc2c1cnn2-c1ccccc1)C(=O)NCC1CCCO1 (stereo not given) | ? | . | . | . | / | .
SMILES | FLuc modulator | NPC1 promoter act | ELG1 DNA repair | Rab9 prom act | SMN2 splice up | ELG1 genotox
COc1ccc(Cl)cc1NC(=O)CN1CCC(n2nnc3ccccc32)CC1 | . | . | 7.3µM | . | . | .
C#CCn1cc(C=C2C(=O)c3ccccc3C2=O)c2ccccc21 | 2.39µM | . | ? | . | . | .
Cc1cc(C)nc(NC(=O)c2cc3ccccc3o2)n1 | . | . | . | . | . | .
O=C(N1CCOCC1)C1(S(=O)(=O)c2ccccc2)CC=CC1 | . | . | . | . | / | .
Cc1ccc(C(=O)/C=C/c2cn(CC(O)CN3CCOCC3)c3ccccc23)cc1 (stereo not given) | ? | . | . | . | . | .
CCn1c(SCC(=O)N/N=C/C(C)=C/c2ccco2)nnc1-c1ccccc1 | 15µM | . | . | . | . | .
O=C(O)COc1ccc(/C=N/NC(=O)/C(=C/C=C/c2ccccc2)NC(=O)c2ccccc2)cc1 | 21µM | . | . | . | / | .
O=C(CCn1cccc1)Nc1ccccc1F | . | . | . | . | . | .
COc1ccc(C(=O)NC2CCN(C(=O)NC3CCCCC3)CC2)cc1 | . | . | . | . | . | .
O=C(Nc1ccccn1)NC1CCCCC1 | . | . | . | . | / | .
COc1ccc(NC(=O)CSc2ccccc2)c([N+](=O)[O-])c1 | 27µM | ? | ? | ? | ? | ?
CCn1c(SCC(=O)Nc2ccc3c(c2)OCCO3)nnc1-c1ccco1 | 15µM | . | . | . | . | .
COc1ccc(/C=C\C(=O)Oc2cccc(/C=N/NC(=O)Cc3ccc(OC)c(OC)c3)c2)cc1 | 10.7µM | ? | ? | ? | 12.6µM | ?
Cc1ccc(NC(=O)NCc2c(C)nn(C)c2C)cc1Cl | 24µM | ? | ? | 4µM | 16µM | ?
COc1ccc2c(c1)c1c(c(=O)n(Cc3ccccc3)c(=O)n1Cc1ccc(C)cc1)n2C | . | / | / | / | / | /
COc1ccc(CC(=O)Nc2cccc(-c3ccc4nncn4n3)c2)cc1OC | . | . | 7.3µM | . | . | .
COCCCNC(=S)NNC(=O)c1ccc2c(c1)OCO2 | . | . | ? | . | . | .
CCC(=O)c1ccc(OCC(=O)OCC(=O)N2c3ccccc3CC2C)cc1 (stereo not given) | . | . | ? | . | / | .
CCOC(=O)Cc1csc(NC(=O)CCCc2ccccc2)n1 | . | . | . | . | / | .
O=C(CCC1CCCN(C(=O)COc2ccccc2)C1)N1CCN(c2ccccn2)CC1 (stereo not given) | . | . | 21µM | . | / | .
O=C1NCCN/C1=C\C(=O)c1ccc(Cl)cc1 | 11µM | 1.6µM | ? | 3.5µM | / | ?
CCN1CCN(c2csc3ccc(C)cc3c2=O)CC1 | 12µM | / | / | / | / | /
Cc1cccc(NC(=O)C2C3C=CC(C4CC34)C2C(=O)O)c1 (stereo not given) | 16.9µM | . | . | . | . | .
Cc1csc(NC(=O)CSc2ccc(-c3ccccc3)nn2)n1 | ? | . | ? | . | . | .
Cc1c(CC(=O)O)c(=O)oc2cc3occ(-c4ccccc4)c3cc12 | ? | . | . | . | / | .
SMILES | FLuc modulator | NPC1 promoter act | ELG1 DNA repair | Rab9 prom act | SMN2 splice up | ELG1 genotox
CCOc1ccc(Nc2nc3ccccc3n3cnnc23)cc1 | 13.5µM | . | ? | . | / | .
O=S(=O)(c1cccc2nsnc12)N1CCN(c2ccccc2F)CC1 | . | . | ? | . | / | .
O=C(CN1C(=O)c2ccccc2C1=O)N1CCN(C2c3ccccc3-c3ccccc32)CC1 | . | . | 16.4µM | . | .[1.84 µM] | .
COC(=O)[C@@]1(Cc2ccc(OC)cc2)[C@@H]2C(=CC(=O)[C@H]2CC(=O)C(=O)N2CCCC2)CN1C(=O)c1ccccc1 | . | . | 14.6µM | . | . | .
O=C(Nc1cccc(C(F)(F)F)c1)c1cc(-c2ccc3c(c2)OCCO3)on1 | 1.5µM | / | / | / | / | /
C/C(=N\NC(=O)c1cc(C)nc2ccccc12)c1cccs1 | . | . | . | . | / | .
COc1ccc(OC2CCN(S(=O)(=O)c3ccc(OC)cc3)CC2)cc1 | . | . | 15µM | . | ? | .
